Test results from ChEMBL document CHEMBL4513146, “CO-ADD screening of Karazin Kharkiv National University (Ukraine) compounds”.
Entries with a potency or affinity are not part of this list.

The molecules below were run on Klebsiella pneumoniae. Conditions: Concentration 32 ug.mL-1;; ASSAY_TEST Inhibition of Bacterial Growth; detection method Absorption (OD600); MEDIA CAMHB; plate type 384well; NBS; CORNING #3640; time 18 hr.

SMILES	Inhibition [%]
Cc1nnc2c(S(=O)(=O)N(Cc3ccccc3Cl)c3ccc(F)c(F)c3)cccn12	13.53
Cc1ccc(NC(=O)Cn2nc3c4c5c(sc4ncn3c2=O)CCCC5)cc1C	7.59
O=C(Cn1nc2nc(Nc3ccc(F)cc3)ccn2c1=O)Nc1ccc(F)cc1	8.54
CC(C)c1nnc2c(=O)n(CC(=O)Nc3cc(Cl)ccc3Cl)c3ccccc3n12	7.9
COc1cccc(Sc2nc3ccccc3n3c(=O)n(CC(=O)Nc4cc(C)cc(C)c4)nc23)c1	4.15
Cc1cc(C)cc(Nc2nc(C)cc3nn(CC(=O)Nc4ccc(Cl)cc4)c(=O)n23)c1	13.53
COc1cccc(CN(c2ccc(F)cc2)S(=O)(=O)c2cccn3cnnc23)c1	-0.69
CCOc1ccccc1NC(=O)Cn1nc2c(Sc3cccc(C)c3)nccn2c1=O	9.01
O=C(Cn1nc2c3cc(-c4ccc(F)cc4)nn3ccn2c1=O)Nc1ccccc1	5.09
COc1ccc(CN(c2cc(C)cc(C)c2)S(=O)(=O)c2cccn3cnnc23)cc1F	-0.72
Cc1ccc(NC(=O)Cn2c(=O)c3nnc(C(C)C)n3c3ccccc32)cc1F	13.19
Cc1ccc(-c2ccc3nn(CC(=O)N4CCN(c5ccccc5)CC4)c(=O)n3n2)cc1C	1.81
CCCc1nnc2c(=O)n(CC(=O)Nc3ccc4c(c3)OCCO4)c3ccccc3n12	-1.14
O=C(Cn1nc2c(SC3CCCCC3)nccn2c1=O)Nc1ccc(F)c(Cl)c1	0.9
COc1ccc(N(Cc2ccc(Cl)cc2)S(=O)(=O)c2ccc3nncn3c2)cc1	10.04
COc1ccc(-c2cc3c4nn(CC(=O)NCc5ccc(Cl)cc5)c(=O)n4ccn3n2)cc1	20.18
O=C(Cn1nc2ccc(-c3ccc(Cl)cc3)nn2c1=O)N1CCN(c2ccccc2F)CC1	1.3
O=C(CSc1nnc2c(=O)n(-c3ccc(Br)cc3)ccn12)c1ccc(F)cc1	7.31
COc1ccc(-c2cc3c4nnc(SCC(=O)Nc5ccccc5Cl)n4ccn3n2)cc1	1.23
Cn1c(=O)c2ccc(C(=O)NC3CCCCC3)cc2n2c(=O)n(CC#N)nc12	3.72

SMILES	Inhibition [%]
Cc1ccc(NC(=O)Cn2nc3c(SC4CCCCC4)nccn3c2=O)cc1F	13.26
O=C(Cn1nc2ccc(C(=O)NCc3ccccc3)cn2c1=O)Nc1ccc2c(c1)OCO2	7.16
O=c1n(Cc2cccc(C(F)(F)F)c2)nc2c(S(=O)(=O)N3CCCCC3)cccn12	6.48
Cc1ccc(Cn2nc3c(=O)n(-c4cccc(Cl)c4C)ccn3c2=O)cc1	10.23
CCOc1ccccc1CNC(=O)CCc1nnc2ccc(-c3ccc(C)cc3)nn12	6.87
COc1cccc(-n2ccn3c(SCc4ccc(Cl)cc4)nnc3c2=O)c1	9.45
Cc1ccc(-n2ccn3c(=O)n(Cc4ccc(F)cc4)nc3c2=O)cc1C	10.23
COc1ccc(NC(=O)Cn2nc3nc(Nc4ccc(F)cc4)ccn3c2=O)cc1F	11.34
COc1ccc(C(=O)CSc2nnc3c(=O)n(-c4ccccc4)ccn23)cc1OC	-1.19
Cc1nnc2c(S(=O)(=O)N(Cc3ccc(F)cc3)c3ccc(Cl)cc3)cccn12	5.76
COc1ccccc1NC(=O)Cn1c(=O)c2nnc(C(C)C)n2c2ccccc21	6.56
CCc1ccc(N(Cc2ccc(C)cc2)S(=O)(=O)c2cccn3c(C)nnc23)cc1	3.2
COc1cccc(CNC(=O)CSc2nnc3c4cc(-c5cc(C)ccc5C)nn4ccn23)c1OC	10.97
CCOc1ccc(-n2ccn3c(SCC(=O)c4ccc(C)cc4)nnc3c2=O)cc1	10.63
O=C(Cn1nc2n(Cc3ccccc3)c(=O)c3ccccc3n2c1=O)Nc1ccc2c(c1)OCO2	2.83
Cc1ccc(-c2cc3c4nnc(SCC(=O)Nc5ccc(C#N)cc5)n4ccn3n2)cc1	4.89
COc1cccc(-n2ccn3c(-c4ccc([N+](=O)[O-])cc4)nnc3c2=O)c1	6.14
CCCCn1c(=O)c2sccc2n2c(=O)n(CC(=O)NC(C)C)nc12	11.23
COC(=O)c1ccc(CN(c2cccc(C)c2)S(=O)(=O)c2cccn3c(C)nnc23)o1	9.19
O=C(CSc1nnc2c(=O)n(-c3cccc(F)c3)ccn12)NCCc1ccccc1	-3.34

The molecules below were run on Candida albicans. Conditions: Concentration 32 ug.mL-1; ASSAY_TEST Inhibition of Fungal Growth; detection method Absorption (OD530).

SMILES	Inhibition [%]
Cc1nnc2c(S(=O)(=O)N(Cc3ccccc3Cl)c3ccc(F)c(F)c3)cccn12	0.59
Cc1ccc(NC(=O)Cn2nc3c4c5c(sc4ncn3c2=O)CCCC5)cc1C	3.92
O=C(Cn1nc2nc(Nc3ccc(F)cc3)ccn2c1=O)Nc1ccc(F)cc1	3.4
CC(C)c1nnc2c(=O)n(CC(=O)Nc3cc(Cl)ccc3Cl)c3ccccc3n12	3.43
COc1cccc(Sc2nc3ccccc3n3c(=O)n(CC(=O)Nc4cc(C)cc(C)c4)nc23)c1	5.74
Cc1cc(C)cc(Nc2nc(C)cc3nn(CC(=O)Nc4ccc(Cl)cc4)c(=O)n23)c1	5.41
COc1cccc(CN(c2ccc(F)cc2)S(=O)(=O)c2cccn3cnnc23)c1	-0.06
CCOc1ccccc1NC(=O)Cn1nc2c(Sc3cccc(C)c3)nccn2c1=O	0.35
O=C(Cn1nc2c3cc(-c4ccc(F)cc4)nn3ccn2c1=O)Nc1ccccc1	9.56
COc1ccc(CN(c2cc(C)cc(C)c2)S(=O)(=O)c2cccn3cnnc23)cc1F	0.54
Cc1ccc(NC(=O)Cn2c(=O)c3nnc(C(C)C)n3c3ccccc32)cc1F	0.6
Cc1ccc(-c2ccc3nn(CC(=O)N4CCN(c5ccccc5)CC4)c(=O)n3n2)cc1C	0.84
CCCc1nnc2c(=O)n(CC(=O)Nc3ccc4c(c3)OCCO4)c3ccccc3n12	4.16
O=C(Cn1nc2c(SC3CCCCC3)nccn2c1=O)Nc1ccc(F)c(Cl)c1	5.93
COc1ccc(N(Cc2ccc(Cl)cc2)S(=O)(=O)c2ccc3nncn3c2)cc1	4.11
COc1ccc(-c2cc3c4nn(CC(=O)NCc5ccc(Cl)cc5)c(=O)n4ccn3n2)cc1	0.12
O=C(Cn1nc2ccc(-c3ccc(Cl)cc3)nn2c1=O)N1CCN(c2ccccc2F)CC1	2.81
O=C(CSc1nnc2c(=O)n(-c3ccc(Br)cc3)ccn12)c1ccc(F)cc1	5.26
COc1ccc(-c2cc3c4nnc(SCC(=O)Nc5ccccc5Cl)n4ccn3n2)cc1	2.61
Cn1c(=O)c2ccc(C(=O)NC3CCCCC3)cc2n2c(=O)n(CC#N)nc12	1.15

SMILES	Inhibition [%]
Cc1ccc(NC(=O)Cn2nc3c(SC4CCCCC4)nccn3c2=O)cc1F	-0.51
O=C(Cn1nc2ccc(C(=O)NCc3ccccc3)cn2c1=O)Nc1ccc2c(c1)OCO2	3.87
O=c1n(Cc2cccc(C(F)(F)F)c2)nc2c(S(=O)(=O)N3CCCCC3)cccn12	1.28
Cc1ccc(Cn2nc3c(=O)n(-c4cccc(Cl)c4C)ccn3c2=O)cc1	6.45
CCOc1ccccc1CNC(=O)CCc1nnc2ccc(-c3ccc(C)cc3)nn12	2.37
COc1cccc(-n2ccn3c(SCc4ccc(Cl)cc4)nnc3c2=O)c1	2.03
Cc1ccc(-n2ccn3c(=O)n(Cc4ccc(F)cc4)nc3c2=O)cc1C	1.58
COc1ccc(NC(=O)Cn2nc3nc(Nc4ccc(F)cc4)ccn3c2=O)cc1F	0.24
COc1ccc(C(=O)CSc2nnc3c(=O)n(-c4ccccc4)ccn23)cc1OC	25.44
Cc1nnc2c(S(=O)(=O)N(Cc3ccc(F)cc3)c3ccc(Cl)cc3)cccn12	4.67
COc1ccccc1NC(=O)Cn1c(=O)c2nnc(C(C)C)n2c2ccccc21	-0.06
CCc1ccc(N(Cc2ccc(C)cc2)S(=O)(=O)c2cccn3c(C)nnc23)cc1	0.84
COc1cccc(CNC(=O)CSc2nnc3c4cc(-c5cc(C)ccc5C)nn4ccn23)c1OC	2.62
CCOc1ccc(-n2ccn3c(SCC(=O)c4ccc(C)cc4)nnc3c2=O)cc1	1.13
O=C(Cn1nc2n(Cc3ccccc3)c(=O)c3ccccc3n2c1=O)Nc1ccc2c(c1)OCO2	0.36
Cc1ccc(-c2cc3c4nnc(SCC(=O)Nc5ccc(C#N)cc5)n4ccn3n2)cc1	0.36
COc1cccc(-n2ccn3c(-c4ccc([N+](=O)[O-])cc4)nnc3c2=O)c1	1.66
CCCCn1c(=O)c2sccc2n2c(=O)n(CC(=O)NC(C)C)nc12	0.06
COC(=O)c1ccc(CN(c2cccc(C)c2)S(=O)(=O)c2cccn3c(C)nnc23)o1	2.2
O=C(CSc1nnc2c(=O)n(-c3cccc(F)c3)ccn12)NCCc1ccccc1	5.41
